We go through 42 compounds from PubChem BioAssay AID2685 (National Center for Advancing Translational Sciences (NCATS), 2010).

The structures appear in SMILES notation. The whole screen tested about 320,000 compounds, of which about 2,100 (0.66%) were called active. Inconclusive results (about 53%) are left out. The call rests on the fitted dose curve; in most records, active means well fitted inhibition curve with a large enough effect in the signal ratio, with a control signal flat (not every such curve was filed as active); inconclusive means small, poorly fitted or top-dose-only effect, or effect the other way, or a change in a side signal; inactive means flat fitted curve, though single readings scatter; the % refers to the signal ratio. The list comes from a sample in which actives are over-represented; it also holds similar structures and randomly drawn compounds.
Potency means the concentration at half of the fitted maximal effect.

This test in a line: qHTS Assay for Lipid Storage Modulators in Drosophila S3 Cells.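 On cell number change: cells counted by Cell Tracker Red CMTPX staining in the red channel.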 On lipid storage change, negative = inhibition: on the % scale 0 is the no-effect control and ±100 the full control effect. As to conditions: BODIPY lipid droplet fluorescence, 18-24 h, cells fed with added oleic acid; cell number change: measured here: cell count max response; series mostly up to 46.1 µM; lipid storage change, negative = inhibition: at the top concentration. In short, it runs like this:
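Drosophila S3 cells loaded with oleic acid (400 uM, as added) and compounds at several concentrations; lipid droplets imaged by 488-nm laser-scanning cytometry, 500–530 nm intensity and object ratio to cell channel. Percent activity normalized to 20 uM Triacsin C.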
`COc1ccc(OC)c(CCNC(=O)Cn2cccc2C(=O)c2ccccc2C)c1`: the “lipid storage change, negative = inhibition” value is 3.63% (inactive) and the cell number change is 3.16%. As for `CN1CCN(S(=O)(=O)c2ccc(NC(=O)c3ccc(Br)s3)cc2)CC1`, the “lipid storage change, negative = inhibition” value was 18.6% (inactive) and the cell number change was -9.91%.

For `CC1CCC(NC(=O)COC(=O)c2cccnc2Cl)CC1` (configuration not stated), the “lipid storage change, negative = inhibition” value is -3.37% (inactive). Take `COC(=O)c1c(NC(=O)CSc2nnc(C)c(=O)[nH]2)sc(C)c1C`: the “lipid storage change, negative = inhibition” value was -1.42% (inactive) and the cell number change is -15.8%.

In the case of `COc1ccccc1NC(=O)c1c(Nc2ccccc2C)sc(C(=O)Nc2cccc(Cl)c2)c1N`, the Potency was 1640 nM (active) and the cell number change was -26.6%. In the case of `CCCS(=O)(=O)N1CCCC(C(=O)NCCc2ccccc2)C1` (configuration not stated), the “lipid storage change, negative = inhibition” value was 4.64% (inactive) and the cell number change is 1.16%. In the case of `CCOC(=O)c1sc(NC(=O)c2ccoc2C)c(C(N)=O)c1C`, the Potency is 731 nM (active) and the cell number change is -15.9%. On to `CCOC(=O)c1sc2nc(CSc3nc4ccccc4n3CC)[nH]c(=O)c2c1C`, for which the “lipid storage change, negative = inhibition” value is 1% (inactive) and the cell number change is -16.4%. With `Cc1cc(=O)oc2c(C)c(OCC(=O)NCCCN3CCCC3=O)ccc12`, the compound was called inactive and the cell number change is -21.7%. On to `CN(C)CCOc1ccccc1-c1ccccc1`, for which the Potency was 23100 nM (active) and the cell number change is -29.9%. In the case of `CCCCn1nc2cc(C(=O)N[C@H](C)C3CCCCC3)ccc2c1OCC`, the “lipid storage change, negative = inhibition” value was -0.499% (inactive) and the cell number change was -12%.

In the case of `COc1ccc(/C=C/C(=O)NCCc2nc3ccccc3[nH]2)cc1`, the “lipid storage change, negative = inhibition” value was -0.312% (inactive) and the cell number change was -8.48%. The matching figures for `O=C(c1ccco1)N1CCN(S(=O)(=O)c2cccc([N+](=O)[O-])c2)CC1`: 28.6% (inactive) and -1.91%. On to `CN(C)c1ccc(/C=N/NC(=O)c2ccccc2O)o1`, for which the “lipid storage change, negative = inhibition” value was 1.62% (inactive). Regarding `COC(=O)C(NC(=O)c1ccccc1C)(Nc1ncc(S(=O)(=O)c2ccc([N+](=O)[O-])cc2)s1)C(F)(F)F` (configuration not stated), the result was inactive and the cell number change is -2.46%. In the case of `COc1ccc(C(C(=O)NC2CCCC2)N(C(=O)c2snc(C(N)=O)c2N)c2cc(C)ccc2OC)cc1OC` (configuration not stated), the “lipid storage change, negative = inhibition” value was -18.1% (inactive) and the cell number change was determined as -1.28%. The like results for `COc1ccc(NC(=O)C2CCCN(S(=O)(=O)c3ccc4c(c3)oc(=O)n4C)C2)c(OC)c1` (configuration not stated) were, in that order, 11.1% (inactive) and 13.3%.

For `COc1cccc(NC(=O)CSc2nc3scc(C)c3c(=O)[nH]2)c1`, the Potency is 580 nM (active) and the cell number change was 2.56%. On to `N#Cc1ccccc1OCC(=O)NCC(c1ccc(F)cc1)N1CCOCC1` (configuration not stated), for which the “lipid storage change, negative = inhibition” value is 14.4% (inactive) and the cell number change came out at 17.7%.

On to `COc1ccc(OC)c(NC(=O)CCCC(=O)NC2CCCCC2)c1`, for which the Potency was 7310 nM (active) and the cell number change is -7.97%. For `CCCNC(=O)CCCCn1c(=S)[nH]c2c([nH]c3ccc(OC)cc32)c1=O`, the “lipid storage change, negative = inhibition” value is -8.43% (inactive) and the cell number change came to 24.9%. For the compound `C=C(C)CSc1nnc([C@@H]2CCCN2)o1`, the “lipid storage change, negative = inhibition” value is 6.25% (inactive) and the cell number change is 9.92%. `O=S1(=O)c2ccccc2Nc2ccccc21`: the “lipid storage change, negative = inhibition” value was -5.34% (inactive) and the cell number change is 5.2%. For the compound `COc1ccc(OC)c(NC(=O)CN(Cc2ccc(F)cc2)C2CCCCC2)c1`, the Potency was 291 nM (active) and the cell number change is 6.76%. Regarding `O=C(COC(=O)c1c2c(nc3ccccc13)CCCC2)c1cccs1`, the “lipid storage change, negative = inhibition” value was -22.3% (inactive) and the cell number change turned out to be 9.93%. In the case of `O=C(CN1C(=O)c2ccccc2S1(=O)=O)Nc1ccccc1C(=O)NCc1ccco1`, the “lipid storage change, negative = inhibition” value is 13.6% (inactive) and the cell number change is -1.22%. Regarding `CCC(C)NC(=O)CN1C(=O)C(CC)Sc2ccccc21` (configuration not stated), the “lipid storage change, negative = inhibition” value is -2.81% (inactive) and the cell number change is -9.92%.

For the compound `Cc1cccc(Cc2c(C)[nH]c(=O)c(C#N)c2C)c1`, the cell number change came to -1.36% and the lipid storage change, negative = inhibition is -17.3% [at 9.22 µM] (inactive). As for `Cn1c(SCc2ccc(Br)cc2)nc2ccccc2c1=O`, the compound was called inactive and the cell number change turned out to be -15.2%. In the case of `Cc1cccc2cc3c(N)c(C(=O)Nc4ccc(N5CCOCC5)cc4)sc3nc12`, the “lipid storage change, negative = inhibition” value is 5.73% (inactive) and the cell number change was found to be -1.66%. Consider `O=C(NC1CC1)C1=C[C@H](c2ccc3c(c2)OCO3)C[C@H](OCc2ccc(CO)cc2)O1`, for which the “lipid storage change, negative = inhibition” value is 9.56% (inactive) and the cell number change is 3.05%. Consider `CC(C)=C(NC(=O)c1ccccc1)C(=O)NC(Cc1ccccc1)C(=O)O` (configuration not stated), for which the Potency was 1160 nM (active) and the cell number change worked out at -15%. Regarding `COc1ccc(NS(=O)(=O)c2cc(NC(=O)COc3ccccc3F)ccc2OC)cc1`, the Potency was 1640 nM (active) and the cell number change is -1.34%. With `NC(=O)CSc1nccn1Cc1ccccc1`, the “lipid storage change, negative = inhibition” value is 4.18% (inactive) and the cell number change is -3.05%. With `Cc1csc(NC(=O)CSc2nc3ccccc3c3c2CCCC3)n1`, the “lipid storage change, negative = inhibition” value was -3.82% (inactive) and the cell number change was 1.26%. The matching figures for `CC(=O)c1c(C)[nH]c2ccccc2c1=O`: -26.9% (inactive) and -9.21%. Regarding `CCOC(=O)C(C(=O)OCC)c1c([N+](=O)[O-])c(=O)n2c3c(cccc13)CCC2`, the “lipid storage change, negative = inhibition” value is 12.6% (inactive) and the cell number change is 0.163%. The matching figures for `COCCOC(=O)c1c(NC(=O)COC(=O)c2ccc(C)o2)sc(C(N)=O)c1C`: -24.5% (inactive) and -10.2%. As to `CCOC(=O)C1CCN(CC(O)COCc2ccc(Cl)cc2)CC1` (configuration not stated), the Potency was 18400 nM (active) and the cell number change came out at 16.5%.

As to `COc1ccccc1N1CCN(CC(O)COc2ccc3c(c2)CCC3)CC1` (configuration not stated), the “lipid storage change, negative = inhibition” value is -12.6% (inactive) and the cell number change was determined as 1.49%. Take `CCCC1(c2ccccc2)NC(=O)N(CC(=O)c2[nH]c(C)c(C(=O)OCC)c2C)C1=O` (configuration not stated): the Potency was 8200 nM (active) and the cell number change is -26.5%. As for `NC(=O)c1ccc(NC(=O)COC(=O)/C=C/c2ccc3c(c2)OCO3)cc1`, the “lipid storage change, negative = inhibition” value is -1.6% (inactive) and the cell number change is 9.72%.
